Screening results from PubChem BioAssay.
Sampled rows, rich in hits. Any-hit rate of the full collection: about 1.8%.
S aureus QS inh: S. aureus quorum sensing inhibition | S. aureus RN6390 RNAIII-GFP reporter, AIP-induced, flow cytometry 3 h | inhibition, % at 2 µM | actives 0.3% (n = 24,000);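 active = share of bacteria positive for the green fluorescent reporter and its mean brightness both inhibited by 50% or more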;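 note: 0% = AIP-stimulated control and 100% = unstimulated bacteria without AIP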
Jurkat autofluor: compound fluoresces in Jurkat cells, VLA-4 screen interference. compound autofluorescence, flow cytometry; stronger effect = higher value; 1 = vehicle-only cell background. actives 0.61% (n = 24,000). fluorescence ratio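 (tested at 10 µM compound in the well)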;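 active = fluorescence ratio above 2.44, which is 1 plus 3 SD of all ratios; inconclusive = signal too bright to measure linearly, ratio around 10 or more; inactive = fluorescence ratio below 2.44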;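 note: green fluorescence of cells measured with 488 nm excitation and 530 nm emission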
LNCaP diff act: LNCaP prostate cell differentiation activation | AID 795 | flow cytometry side scatter, 4 d | side scatter shift, % at 10 µM | actives 0.56% (n = 24,000);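 active = side scatter shift above 30%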;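 note: androgen-responsive LNCaP prostate cancer cells in charcoal-stripped serum medium; percent of cells past a gate set so DMSO wells show 10% shift; higher shift means more granular cells and more differentiation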
26S disassembly: blocks ATP-dependent breakdown of the yeast 26S proteasome; anti-FLAG beads, GFP-proteasome disassembly, flow cytometry; inhibition of disassembly, % (no concentration beside the values); actives 0.2% (n = 24,000); AID 751;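 active = inhibition of disassembly above about 33%, limit read from the data; inconclusive = likely self-fluorescent, control bead median signal at least 40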;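 note: plate controls were ATP control with full disassembly for no effect and ATP-gamma-S intact proteasomes for full effect; higher percent means more bead fluorescence retained so stronger block of disassembly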
VLA-4 antagonist: inhibitors of LDV-FITC ligand binding to Mn2+-activated human VLA-4 integrin. Jurkat cells, LDV-FITC binding with Mn2+, flow cytometry; 100% = Mn2+-driven binding gain fully reversed. inhibition, % at 10 µM (by protocol). actives 0.2% (n = 24,000). AID 529;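 active = inhibition above 50%; inconclusive = compound itself fluorescent, judged against control cell fluorescence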;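 note: 0% = Mn2+ stimulated cells lacking compound and 100% = ligand binding without Mn2+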
VLA-4 agonist: allosterically activates the human VLA-4 integrin. AID 528. Jurkat cells, LDV-FITC binding, flow cytometry. P13612. activation, % at 10 µM (by protocol). 24,000 tested, under 10 active;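 active = fluorescent ligand binding to cells raised by more than 40% of the manganese-induced maximum; inconclusive = compound's own fluorescence above 85% of the ligand control signal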;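 note: 0% = ligand binding without compound and 100% = manganese-stimulated maximal binding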
* = called active by the depositor; ? = inconclusive; . = no result given.

SMILES	S aureus QS inh	Jurkat autofluor	LNCaP diff act	26S disassembly	VLA-4 antagonist	VLA-4 agonist
CN1CCN(c2cc3c(c4c2[nH]c2ccccc24)C(=O)CC(C)(C)C3)CC1	0	1.1	63*	0	-6	-8
CCCCOC(=O)n1c(SCC(=O)N(CC)CC)nc2ccccc21	8	1.1	15	1	4	-3
Cc1ccccc1-c1nc(CN2CCC(C(=O)NCCC3=CCCCC3)CC2)c(C)o1	13	1	34*	3	38	-7
CCc1nnc(NC(=O)c2ccc(S(=O)(=O)N(CCOC)CCOC)cc2)o1	-3	3.6*	7	-2	?	?
Cc1cccn2c(=O)c3cc(C(=O)N4c5ccccc5CC4C)n(C)c3nc12 (stereo not given)	0	2.7*	10	4	?	?
CCOC(=O)c1cccc(NC(=O)CSc2nnc(-c3cccnc3)n2C)c1	18	0.98	6	14	-4	-3
CC(=O)C(C(C)=O)c1c(Cl)c(O)c(O)c2c(C(=O)c3ccccc3)coc12	-13	.	.	.	.	.
CC(C)Cn1c(=O)c(C(=O)NCc2ccccn2)c(O)c2ccccc21	0	1.1	15	-2	1	-9
CCCCOc1ccc(-c2nnn(CC(=O)Nc3ncc(CC(=O)OCC)s3)n2)cc1	-3	1	9	0	94*	-34
O=C(CSc1c2c(nc3ccc(Cl)cc13)CCCC2)N1CCN(C(=O)c2ccco2)CC1	12	1.1	14	2	32	-11
Cc1ccc(-n2nc(C(=O)N3CCN(C)CC3)c3c4ccccc4n(C)c3c2=O)cc1	-2	1	10	0	-7	1
CC1Cc2ccccc2N1C(=O)c1cc2c(=O)n3ccccc3nc2n1C (stereo not given)	0	1.3	5	-2	?	?
CCN1CCCC1CNC(=O)c1nn(-c2ccc(C)cc2)c(=O)c2c1c1ccccc1n2C (stereo not given)	-1	1.1	32*	14	2	-10
CCN1CCN(c2cc(C)c3cc(NC(=O)c4ccc(Br)o4)ccc3n2)CC1	-4	1	53*	0	9	-2
COCCN(CCOC)S(=O)(=O)c1ccc(C(=O)Nc2nnc(C3CC3)o2)cc1	-4	1	5	0	-10	4
Oc1ccc(-c2nc3ncccn3c2Nc2ccc3c(c2)OCCO3)cc1	83*	1	1	0	-46	-1
COc1ccc(C2CC(c3ccc(Cl)cc3)n3nc(N)nc3N2)cc1 (stereo not given)	-7	1.1	6	-1	5	0
FC(F)(F)c1ccc(N2CCOCC2)c(Nc2nc3ccccc3n3cnnc23)c1	2	2.7*	5	1	?	?
Cc1ccc(C2C3CSCC=C3C(C#N)=C(N)C2(C#N)C#N)cc1 (stereo not given)	-2	8.8*	2	40*	?	?
